Source: PubChem BioAssay (several laboratories)
C-LANA FP: inhibitors of KSHV C-LANA binding to DNA, primary screen, biochemical, fluorescence polarization, FAM-LBS DNA, MBP-C-LANA, single point | inhibition, % at 9 µM | actives 0.078% (n = 340,000) | AID 504423, 2011;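 active = highest replicate inhibition at or above 60% at 9 µM, even if other replicates fall short; inactive = all replicates below 60% inhibition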;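 note: 0% = neutral control wells and 100% = 4 µM acridine orange control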
LANA-H2A inh: blockers of LANA interaction with H2A/H2B – biochemical, FP readout, HTS, primary screen; Protein LANA1 (Human herpesvirus 8 type P (isolate GK18)), Q9QR71; cell-free LANA-H2A/H2B peptide, fluorescence polarization; inhibition, % (concentration not given with the values); actives 0.6% (n = 320,000); AID 2629, 2010; in the data active = inhibition mostly above about 10%, no sharp cut-off; inactive = mostly below about 6.7%
cardiac RTF act: cardiac RTF calcium sensitivity activators, primary screen, biochemical, IANBD-TnC fluorescence, EC20 calcium. Troponin I, cardiac muscle (Homo sapiens) + Troponin T, cardiac muscle (Homo sapiens) + …. activation, % at 7.2 µM. actives 0.24% (n = 340,000). IANBD-labeled TnC RTF fluorescence at EC20 calcium; 0% EC20 calcium, 100% full calcium;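 active = activation above the mean over all tested compounds plus 3 SD, cut at about 30% in these data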;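 note: rise in fluorescence read as greater calcium sensitivity of cardiac thin filaments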
Keap1 Nrf2 FP: Keap1-Nrf2 protein-protein interaction inhibitors, primary screen, biochemical, fluorescence polarization, single point | Kelch-like ECH-associated protein 1 (Homo sapiens), Q14145 | Keap1 Kelch-Nrf2 peptide fluorescence polarization, 1536-well | inhibition, % at 9.4 µM | actives 0.15% (n = 340,000); in the data active = inhibition above about 12%;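 note: human Keap1 Kelch domain with fluorescein labeled Nrf2 9mer peptide probe; 0% = neutral control wells and 100% = peptide positive control; higher means more block of Keap1 binding to Nrf2 peptide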
Cardiac RTF inh: cardiac RTF calcium sensitivity inhibitors, primary screen, biochemical, IANBD-TnC fluorescence, EC70 calcium; actives 0.12% (n = 340,000); IANBD-labeled cardiac RTF, Ca2+ fluorescence; inhibition, % at 7.15 µM;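 active = inhibition above the mean inhibition of all tested compounds plus 3 SD, cut at about 17% in these data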;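 note: assay run at fixed EC70 calcium of 1.6 mM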
* marks the source's active call; other numbers are inactive results. Sampled rows, rich in hits. Any-hit rate of the full collection: about 0.98%.

`CC(=O)c1ccccc1NC(=O)COC(=O)CN1C(=O)C2CCCCC2C1=O` (configuration not stated) gave C-LANA FP -2, LANA-H2A inh -5, cardiac RTF act 0, Keap1 Nrf2 FP 0 and Cardiac RTF inh -6.
For CCOc1ccc(NC(=O)CN(C)C(=O)c2nc3nc(C)cc(C)n3n2)cc1OCC the results were C-LANA FP 0, LANA-H2A inh 35*, cardiac RTF act 2, Keap1 Nrf2 FP 0 and Cardiac RTF inh 3.
For CCN(CC)Cc1c(O)ccc2c1O/C(=C\C=C\c1ccccc1)C2=O the results were C-LANA FP 14, LANA-H2A inh 3, cardiac RTF act 113*, Keap1 Nrf2 FP -84 and Cardiac RTF inh -165.
O=C(CCN1C(=O)/C(=C/c2cccs2)SC1=S)N1CCCCC1 was read as C-LANA FP 5, LANA-H2A inh 24*, cardiac RTF act -4, Keap1 Nrf2 FP 0 and Cardiac RTF inh -12.
COc1ccccc1-n1c(SCC(=O)N2CCc3ccccc32)nc2c(c1=O)SCC2 was read as C-LANA FP -1, LANA-H2A inh 4, cardiac RTF act 4, Keap1 Nrf2 FP -2 and Cardiac RTF inh -2.
`Cc1ccc(C(=O)/C=C/c2cc(C#N)n(C)c2C)cc1` gave C-LANA FP -1, LANA-H2A inh -5, cardiac RTF act -2, Keap1 Nrf2 FP -3 and Cardiac RTF inh -7.
For Cc1ccccc1NC(=O)NC1(C(=O)NCC2CCCO2)CCCCC1 (configuration not stated) the results were C-LANA FP 2, LANA-H2A inh 0, cardiac RTF act 5, Keap1 Nrf2 FP -1 and Cardiac RTF inh -25.
Screening O=C(O)c1ccc(N/N=C/c2c(F)cccc2Cl)cc1 returned C-LANA FP -2, LANA-H2A inh 0, cardiac RTF act -6, Keap1 Nrf2 FP -2 and Cardiac RTF inh -1.
Screening CN(CCC#N)C(=O)COC(=O)C1c2ccccc2Oc2ccccc21 returned C-LANA FP 0, LANA-H2A inh -5, cardiac RTF act 1, Keap1 Nrf2 FP -5 and Cardiac RTF inh -38.
Screening COc1ccc(/C=C2/SC(=S)N(Cc3ccccc3)C2=O)cc1O returned C-LANA FP 0, LANA-H2A inh -6, cardiac RTF act 2, Keap1 Nrf2 FP 1 and Cardiac RTF inh 7.
`CCc1ccc(CN(C)C(=O)C2CCC(=O)N(CCc3ccc(OC)cc3)C2)nc1` (configuration not stated) gave C-LANA FP 0, LANA-H2A inh 29*, cardiac RTF act 1, Keap1 Nrf2 FP -1 and Cardiac RTF inh -12.
CCN(CC)c1ccc2c(c1)oc(=O)c1c(Cl)cc(=O)oc12 was read as C-LANA FP 6, LANA-H2A inh 2, cardiac RTF act 200*, Keap1 Nrf2 FP -2 and Cardiac RTF inh -270.
Screening Cc1csc2nc(CN3CCN(CC(=O)N(C)C)CC3)cc(=O)n12 returned C-LANA FP 0, LANA-H2A inh 4, cardiac RTF act 0, Keap1 Nrf2 FP 0 and Cardiac RTF inh -5.
COc1ccc(CN(C)C(=O)Cn2cnc3c(NCc4ccccc4)ncnc32)cc1OC was read as C-LANA FP 1, cardiac RTF act -3, Keap1 Nrf2 FP -1 and Cardiac RTF inh -4.
CCOc1ccc2cc(C#N)c(SCC(=O)NC(C)CC)nc2c1 (configuration not stated) was read as LANA-H2A inh 34*.
`Cc1nnc(SCC(=O)N(C2CCCCC2)C2CCS(=O)(=O)C2)n1N` (configuration not stated) gave C-LANA FP -1, LANA-H2A inh -9, cardiac RTF act -5, Keap1 Nrf2 FP -8 and Cardiac RTF inh -5.
Screening CC(OC(=O)/C(C#N)=C/c1ccc(N(C)C)cc1)C(=O)N(C)c1ccccc1 (configuration not stated) returned C-LANA FP 25, LANA-H2A inh -3, cardiac RTF act 30*, Keap1 Nrf2 FP 0 and Cardiac RTF inh -32.
For Cc1c(Cc2ccccc2)c(=O)oc2c(CN(C)C)c(O)c(Cl)cc12 the results were C-LANA FP 1, LANA-H2A inh 5.7*, cardiac RTF act 0, Keap1 Nrf2 FP -6 and Cardiac RTF inh -3.
Screening O=C(C1=NN(c2ccccc2)C2C(=O)N(c3cccc(Cl)c3)C(=O)C12)c1ccccc1 (configuration not stated) returned C-LANA FP 61*, LANA-H2A inh 17, cardiac RTF act 47*, Keap1 Nrf2 FP inconclusive and Cardiac RTF inh -27.
NC(=O)c1ccc(NCCc2ccccc2)c([N+](=O)[O-])c1 was read as C-LANA FP -3, LANA-H2A inh 0, cardiac RTF act 3, Keap1 Nrf2 FP -2 and Cardiac RTF inh 2.
CC(NC(=O)CNC(=O)c1sc2ccccc2c1Cl)c1cccnc1 (configuration not stated) was read as C-LANA FP -1, LANA-H2A inh 22*, cardiac RTF act -5, Keap1 Nrf2 FP -6 and Cardiac RTF inh 1.
O=C(CN1C(=O)c2cccc3cccc(c23)C1=O)NCCN1CCOCC1 was read as C-LANA FP -1, LANA-H2A inh 3, cardiac RTF act 2, Keap1 Nrf2 FP 2 and Cardiac RTF inh -10.
Cc1cc(N2CCOCC2)nc(C(C)C)n1 was read as C-LANA FP -2, LANA-H2A inh 1, cardiac RTF act 3, Keap1 Nrf2 FP -3 and Cardiac RTF inh 0.
`CC1(NC(=O)N2CCCCC2)CCS(=O)(=O)C1` (configuration not stated) gave C-LANA FP 0, LANA-H2A inh 19*, cardiac RTF act -3, Keap1 Nrf2 FP -2 and Cardiac RTF inh -4.
CC(C)(CS(=O)(=O)[O-])NC(=O)CC[N+](C)(C)CCO was read as C-LANA FP 82*, LANA-H2A inh 2, cardiac RTF act -6, Keap1 Nrf2 FP -1 and Cardiac RTF inh -7.
Screening O=C(NCCN1CCOCC1)c1cc(-c2ccc(F)cc2)on1 returned C-LANA FP -1, LANA-H2A inh 182*, cardiac RTF act -2, Keap1 Nrf2 FP 3 and Cardiac RTF inh -4.
Cc1ccc2c(c1)sc(C)[n+]2CCCS(=O)(=O)[O-] was read as C-LANA FP -1, LANA-H2A inh -5, cardiac RTF act 3, Keap1 Nrf2 FP -4 and Cardiac RTF inh -6.
Screening O=C(O)c1ccccc1-c1ccc(/C=c2\sc3nc4cc(Br)cnc4n3c2=O)o1 returned C-LANA FP 74*, LANA-H2A inh -22, cardiac RTF act -13, Keap1 Nrf2 FP -21 and Cardiac RTF inh 55*.
For O=C(Nc1ccccc1)c1ccccc1CCc1ccccc1 the results were C-LANA FP -1, LANA-H2A inh 23*, cardiac RTF act 13, Keap1 Nrf2 FP -5 and Cardiac RTF inh -3.
